From PubChem BioAssay (EPA / NIEHS)
The source made the active and inactive calls. Rule for the calls: active = hit-call score of the fitted dose curve at least 0.9, where 1 is the maximum; inactive = score below 0.9.

Tests used:
[1] = ATG_CRE_CIS: Attagene CIS-FACTORIAL HepG2 Assay for human cAMP Responsive Element (CRE) binding protein 3 (AID 2282926); conditions: HepG2 CRE cis-reporter, Attagene multiplexed mRNA; actives raise or lower the signal
How it was run: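 Capillary electrophoresis of 6-FAM-labelled, HpaI-digested PCR products quantified reporter transcripts. These came from HepG2 transiently transfected with cis-element reporters and exposed to test chemicals for 24 hours, with DMSO defining baseline activity.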

[2] = target: CCAAT/enhancer-binding protein beta (Homo sapiens) (UniProt P17676); assay: ATG_C_EBP_CIS: Attagene CIS-FACTORIAL HepG2 Assay for human CCAAT/Enhancer Binding Protein (C/EBP) beta (AID 2282927); conditions: HepG2 Attagene cis-factorial transcription factor reporter; actives raise or lower the signal
Chain of CCAAT/enhancer-binding protein beta (Homo sapiens) (P17676 whole entry, looked up): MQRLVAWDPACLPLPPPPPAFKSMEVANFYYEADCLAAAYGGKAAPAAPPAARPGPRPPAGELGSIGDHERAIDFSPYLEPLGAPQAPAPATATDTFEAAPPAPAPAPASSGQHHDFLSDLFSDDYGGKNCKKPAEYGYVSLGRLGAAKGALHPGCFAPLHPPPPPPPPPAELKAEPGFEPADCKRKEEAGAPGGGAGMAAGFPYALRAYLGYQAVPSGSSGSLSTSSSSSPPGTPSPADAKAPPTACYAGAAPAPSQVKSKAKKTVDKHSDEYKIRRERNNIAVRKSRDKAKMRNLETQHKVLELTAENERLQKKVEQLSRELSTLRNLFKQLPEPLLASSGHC
How it was run: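 Following a 24 h incubation with test chemical, transfected HepG2 cells yielded RNA whose reporter transcripts were quantified by RT-PCR and fluorescent capillary electrophoresis, with DMSO serving as baseline for bidirectional fitting.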

[3] = ATG_CMV_CIS: Attagene CIS-FACTORIAL HepG2 Assay for human CMV (Internal Marker) (AID 2282928); conditions: HepG2 CMV promoter reporter, transcription factor profiling; actives raise or lower the signal;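 note: endpoint acts as a background internal control marker rather than a target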
How it was run: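 Fluorescence intensity of RT-PCR-derived reporter fragments, resolved by capillary electrophoresis, gives the signal. HepG2 liver cells bearing transfected cis-element reporters were treated 24 h; activity in either direction was fit relative to DMSO-treated controls.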

[4] = ATG_DR4_LXR_CIS: Attagene CIS-FACTORIAL HepG2 Assay for human Liver X Receptor (LXR), DR4 submotif (AID 2282929); conditions: HepG2 Attagene DR4 cis-reporter, mRNA transcription; actives raise or lower the signal
How it was run: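 DR4 cis-reporter in HepG2, 24 h exposure. Detection: RT-PCR, 6-FAM labelling, CE fragment analysis. Endpoint fitted bidirectionally, DMSO = baseline.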

[5] = target: Aryl hydrocarbon receptor (Homo sapiens) (UniProt P35869); assay: ATG_Ahr_CIS: Attagene CIS-FACTORIAL HepG2 Assay for human Aryl Hydrocarbon Receptor (Ahr) (AID 2282930); conditions: HepG2 AhR cis-factorial reporter transcription; actives raise or lower the signal
Chain of Aryl hydrocarbon receptor (Homo sapiens) (P35869 whole entry, looked up): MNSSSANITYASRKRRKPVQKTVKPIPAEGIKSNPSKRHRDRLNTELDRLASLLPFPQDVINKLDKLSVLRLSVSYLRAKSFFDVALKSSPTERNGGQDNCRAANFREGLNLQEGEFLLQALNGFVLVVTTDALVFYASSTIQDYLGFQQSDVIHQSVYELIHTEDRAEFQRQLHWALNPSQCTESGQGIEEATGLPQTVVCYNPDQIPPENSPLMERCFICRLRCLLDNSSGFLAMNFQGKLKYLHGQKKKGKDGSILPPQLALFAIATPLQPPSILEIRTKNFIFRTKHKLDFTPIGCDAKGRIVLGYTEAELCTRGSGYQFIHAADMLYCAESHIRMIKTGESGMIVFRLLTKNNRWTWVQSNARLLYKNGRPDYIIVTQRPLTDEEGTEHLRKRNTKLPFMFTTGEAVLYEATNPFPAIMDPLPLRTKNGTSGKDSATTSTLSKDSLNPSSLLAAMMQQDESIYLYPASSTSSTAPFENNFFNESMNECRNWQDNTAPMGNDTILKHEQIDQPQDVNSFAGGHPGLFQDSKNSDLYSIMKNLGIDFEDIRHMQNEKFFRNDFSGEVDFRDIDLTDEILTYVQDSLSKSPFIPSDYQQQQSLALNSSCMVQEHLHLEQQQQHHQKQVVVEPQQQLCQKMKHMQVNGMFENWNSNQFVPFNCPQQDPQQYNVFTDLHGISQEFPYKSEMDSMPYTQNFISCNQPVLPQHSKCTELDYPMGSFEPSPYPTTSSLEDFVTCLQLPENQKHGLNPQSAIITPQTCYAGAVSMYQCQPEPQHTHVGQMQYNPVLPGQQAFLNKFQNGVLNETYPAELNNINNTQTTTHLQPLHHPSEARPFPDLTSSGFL
How it was run: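 Values derive from bidirectional fitting against DMSO negative control. Underlying signal: cis-element reporter mRNA in transiently transfected HepG2, harvested 24 h post-dose and measured by RT-PCR plus capillary electrophoresis.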

[6] = ATG_AP_1_CIS: Attagene CIS-FACTORIAL HepG2 Assay for human Activator Protein 1 (AP-1) (AID 2282931); conditions: HepG2 Attagene cis-factorial AP-1 reporter mRNA; actives raise or lower the signal
How it was run: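 Cis-regulated reporter units transiently expressed in HepG2 report endogenous transcription-factor activity. Signal: reporter mRNA at 24 h, via RT-PCR and fluorescent capillary electrophoresis. Endpoint derived by bidirectional fitting, DMSO as negative control.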

[7] = ATG_AP_2_CIS: Attagene CIS-FACTORIAL HepG2 Assay for human Activator Protein 2 (AP-2) (AID 2282932); conditions: HepG2 AP-2 cis-reporter, Attagene transcription factor profiling; actives raise or lower the signal
How it was run: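 Cells (HepG2) transfected with promoter-driven reporter constructs, treated 24 h. Total RNA reverse-transcribed, reporter cDNA PCR-amplified, FAM-labelled by primer extension, digested, resolved by capillary electrophoresis. Activity fitted both directions versus DMSO.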

[8] = ATG_BRE_CIS: Attagene CIS-FACTORIAL HepG2 Assay for human Bone Morphogenetic Protein (BMP) Response Element (BRE) (AID 2282933); conditions: HepG2 BMP response element reporter, Attagene transcription factor profiling; actives raise or lower the signal
How it was run: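 Read-out: reporter mRNA induction quantified by RT-PCR and capillary electrophoresis after 24 h chemical exposure of transfected HepG2 cells. Endogenous factor activity on the BMP response element; gain or loss fitted against DMSO baseline.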

[9] = target: Retinoic acid receptor alpha (Homo sapiens) (UniProt P10276); assay: ATG_DR5_RAR_CIS: Attagene CIS-FACTORIAL HepG2 Assay for human Retinoic Acid Receptor Alpha (RARE), DR5 submotif (AID 2282934); conditions: HepG2 Attagene cis-factorial RARE DR5 reporter, mRNA; actives raise or lower the signal;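 for AC50: reporter responds to endogenous RAR alpha beta and gamma in HepG2 not RARA alone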
Chain of Retinoic acid receptor alpha (Homo sapiens) (P10276 whole entry, looked up): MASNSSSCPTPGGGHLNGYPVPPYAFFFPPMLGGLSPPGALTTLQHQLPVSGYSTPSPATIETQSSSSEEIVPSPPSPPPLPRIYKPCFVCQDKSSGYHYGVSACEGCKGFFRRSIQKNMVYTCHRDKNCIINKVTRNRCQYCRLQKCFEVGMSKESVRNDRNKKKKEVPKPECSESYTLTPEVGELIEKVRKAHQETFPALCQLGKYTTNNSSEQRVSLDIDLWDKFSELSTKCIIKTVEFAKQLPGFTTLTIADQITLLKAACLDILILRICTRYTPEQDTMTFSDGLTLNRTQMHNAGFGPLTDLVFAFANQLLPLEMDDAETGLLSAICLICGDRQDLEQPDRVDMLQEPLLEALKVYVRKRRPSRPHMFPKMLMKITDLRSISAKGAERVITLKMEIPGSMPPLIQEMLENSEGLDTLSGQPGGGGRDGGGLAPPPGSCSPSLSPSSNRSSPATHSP
How it was run: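 Endpoint fitted in both directions relative to DMSO as negative control. It reflects DR5 cis-element reporter mRNA induction in transiently transfected HepG2 cells, measured 24 h after dosing through RT-PCR and fluorescent capillary electrophoresis.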

[10] = target: Transcription factor E2F1 (Homo sapiens) (UniProt Q01094); assay: ATG_E2F_CIS: Attagene CIS-FACTORIAL HepG2 Assay for human E2F Transcription Factor 1 (AID 2282935); conditions: HepG2 Attagene cis-reporter, E2F reporter RNA transcripts; actives raise or lower the signal
Chain of Transcription factor E2F1 (Homo sapiens) (Q01094 whole entry, looked up): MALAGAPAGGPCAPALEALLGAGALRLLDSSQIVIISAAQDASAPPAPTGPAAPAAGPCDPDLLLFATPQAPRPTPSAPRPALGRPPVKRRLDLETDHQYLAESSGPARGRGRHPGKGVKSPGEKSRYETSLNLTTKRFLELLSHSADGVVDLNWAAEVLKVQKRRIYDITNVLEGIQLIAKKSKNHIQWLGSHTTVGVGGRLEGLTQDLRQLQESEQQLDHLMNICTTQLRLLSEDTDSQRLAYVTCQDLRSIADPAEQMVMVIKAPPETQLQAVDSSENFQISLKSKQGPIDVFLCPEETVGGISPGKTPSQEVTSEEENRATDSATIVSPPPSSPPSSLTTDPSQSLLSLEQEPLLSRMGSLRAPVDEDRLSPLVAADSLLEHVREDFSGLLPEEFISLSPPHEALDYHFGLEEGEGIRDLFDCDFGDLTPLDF
How it was run: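 First, HepG2 cells were transfected with reporter transcription units. Next, they were dosed for 24 h. Then RNA was isolated, converted to cDNA, PCR-amplified, FAM-labeled, HpaI-digested and analyzed by capillary electrophoresis.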

| SMILES | outcome [1] | outcome [2] | AC50 [3] | AC50 [4] | outcome [5] | AC50 [6] | outcome [7] | outcome [8] | outcome [9] | outcome [10] | outcome [3] | outcome [4] | outcome [6] | AC50 [8] | AC50 [9] | AC50 [10] | AC50 [5] |
| --- | --- | --- | --- | --- | --- | --- | --- | --- | --- | --- | --- | --- | --- | --- | --- | --- | --- |
| CN(C)c1ccc(N=Nc2ccccc2C(=O)O)cc1 | inactive | inactive | 137 µM (active) | 29.7 µM (active) | inactive | 37.7 µM (active) | inactive | inactive | inactive | inactive |  |  |  |  |  |  |  |
| O=C(O)Cc1c(Cl)ccc(Cl)c1Cl | inactive | inactive |  |  | inactive |  | inactive | inactive | inactive | inactive | inactive | inactive | inactive |  |  |  |  |
| CCCCCCCCc1ccc(Nc2ccc(CCCCCCCC)cc2)cc1 | inactive | inactive |  |  | inactive |  | inactive | inactive | inactive | inactive | inactive | inactive | inactive |  |  |  |  |
| CC(C)c1ccc2c(c1)CC[C@H]1[C@](C)(CN)CCC[C@]21C | inactive | inactive | 5.78 µM (active) | 5.39 µM (active) | inactive | 5.99 µM (active) | inactive |  |  |  |  |  |  | 5.7 µM (active) | 6.12 µM (active) | 6.03 µM (active) |  |
| CC(C)CC(O)Cc1ccccc1 (stereo not given) | inactive | inactive |  |  | inactive |  | inactive | inactive | inactive | inactive | inactive | inactive | inactive |  |  |  |  |
| C#CC1(O)CC[C@H]2[C@@H]3CCC4=CCCC[C@@H]4[C@H]3CC[C@@]21C (stereo not given in full) | inactive | inactive |  | 1.24 µM (active) | inactive |  | inactive |  |  | inactive | inactive |  | inactive | 34 µM (active) | 49 µM (active) |  |  |
| CCc1c(C(=O)O)c(=O)cnn1-c1ccc(Cl)cc1 | inactive | inactive |  |  | inactive |  | inactive | inactive | inactive | inactive | inactive | inactive | inactive |  |  |  |  |
| O=S(=O)(O)c1ccc2cc(O)c(S(=O)(=O)O)cc2c1 | inactive | inactive | 166 µM (active) | 60.8 µM (active) |  |  | inactive | inactive | inactive | inactive |  |  | inactive |  |  |  | 138 µM (active) |
| Nc1ccc(-c2ccc(F)cc2)cc1 | inactive | inactive |  |  | inactive |  | inactive | inactive | inactive | inactive | inactive | inactive | inactive |  |  |  |  |
| [Cl][Nd]([Cl])[Cl] | inactive | inactive |  |  | inactive |  | inactive | inactive | inactive | inactive | inactive | inactive | inactive |  |  |  |  |
| CC1=Nc2ccc3ccccc3c2C1(C)C | inactive | inactive | 66.4 µM (active) |  | inactive | 66 µM (active) | inactive |  | inactive | inactive |  | inactive |  | 65.7 µM (active) |  |  |  |
| CCCCCCCCCCCSCC(=O)O | inactive | inactive |  | 48.8 µM (active) | inactive |  | inactive | inactive |  | inactive | inactive |  | inactive |  | 2.13 µM (active) |  |  |
| C[Si](C)O[Si](C)(C)O[Si](C)(C)O[Si](C)C | inactive | inactive |  |  | inactive |  | inactive | inactive | inactive | inactive | inactive | inactive | inactive |  |  |  |  |
| Cc1cc(C)c(C(=O)O)c(C)c1 | inactive | inactive |  |  | inactive |  | inactive | inactive | inactive | inactive | inactive | inactive | inactive |  |  |  |  |
| C=CC(=O)OCCOC1C2CCC1C1CC=CC12 (stereo not given) | inactive | inactive |  |  | inactive |  | inactive | inactive | inactive | inactive | inactive | inactive | inactive |  |  |  |  |
| CCOC(=O)c1ccc(N(C)C)cc1 | inactive | inactive |  |  |  |  | inactive | inactive | inactive | inactive | inactive | inactive | inactive |  |  |  | 44.4 µM (active) |
| CC(C)(C)C(=O)CCc1ccc(Cl)cc1 | inactive | inactive |  |  | inactive |  | inactive | inactive | inactive | inactive | inactive | inactive | inactive |  |  |  |  |
| O=Cc1ccc(CO)o1 | inactive | inactive |  |  | inactive |  | inactive | inactive | inactive | inactive | inactive | inactive | inactive |  |  |  |  |
| CCOC(=O)Cc1cccc2ccccc12 | inactive | inactive |  |  | inactive |  | inactive | inactive |  | inactive | inactive | inactive | inactive |  | 39.5 µM (active) |  |  |
| CC=C1CC2C=CC1C2 (stereo not given) | inactive | inactive |  | 26.5 µM (active) | inactive | 67.1 µM (active) | inactive | inactive | inactive | inactive | inactive |  |  |  |  |  |  |
| CC(=O)Oc1ccc(C)cc1 | inactive | inactive |  |  | inactive |  | inactive | inactive | inactive | inactive | inactive | inactive | inactive |  |  |  |  |
| Nc1ccc(Oc2ccc(N)c(N)c2)cc1 | inactive | inactive | 85.5 µM (active) |  | inactive |  | inactive | inactive | inactive | inactive |  | inactive | inactive |  |  |  |  |
| C1=CCCC1 | inactive | inactive |  |  | inactive |  | inactive | inactive | inactive | inactive | inactive | inactive | inactive |  |  |  |  |
| CNC(=S)N(C)C | inactive | inactive |  |  | inactive |  | inactive | inactive | inactive | inactive | inactive | inactive | inactive |  |  |  |  |
